# The supplement of paper PMC6555819
# How the values were obtained:
# Test in all cases: PBM binding z-score (relative to random genomic background probes); higher = stronger binding; sequences stand for … in GC…GCGATTGACAGCGTAGAATGAAGG
# [1] = tested on: FXR:RXRa (NR concentration 270 nM, RXRa partner concentration 90 nM)
# Method in brief: (§1)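 Ligand-free nuclear receptor dimers were applied to custom Agilent 4×180K protein-binding microarrays whose double-stranded probes carried direct-repeat seeds, single-nucleotide variants, half-site ablations and random human genomic background sequences in 34-nt variable regions. Incubation lasted 1 h. Binding z-scores were computed against the random background probes from regression-normalized fluorescence.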
# [2] = tested on: LXRa:RXRa (NR concentration 270 nM, RXRa partner concentration 90 nM)
# Method in brief: as §1
# [3] = tested on: LXRa homodimer (NR concentration 270 nM)
# Method in brief: as §1
# [4] = tested on: LXRb:RXRa (NR concentration 270 nM, RXRa partner concentration 90 nM)
# Method in brief: as §1
# [5] = tested on: LXRb homodimer (NR concentration 270 nM)
# Method in brief: as §1
# [6] = tested on: PPARa:RXRa (NR concentration 270 nM, RXRa partner concentration 90 nM)
# Method in brief: as §1
# [7] = tested on: PPARg:RXRa (NR concentration 180 nM, RXRa partner concentration 90 nM)
# Method in brief: as §1
# [8] = tested on: PPARg:RXRa 270nM:90nM, anti-RXR (NR concentration 270 nM, RXRa partner concentration 90 nM)
# Method in brief: as §1
# [9] = tested on: PPARg:RXRa 30nM:10nM, anti-RXR (NR concentration 30 nM, RXRa partner concentration 10 nM)
# Method in brief: as §1
# [10] = tested on: PPARg:RXRa 90nM:30nM, anti-RXR (NR concentration 90 nM, RXRa partner concentration 30 nM)
# Method in brief: as §1
Sequence,PBM binding z-score [1],PBM binding z-score [2],PBM binding z-score [3],PBM binding z-score [4],PBM binding z-score [5],PBM binding z-score [6],PBM binding z-score [7],PBM binding z-score [8],PBM binding z-score [9],PBM binding z-score [10]
TCTAGCAGGCCAGAGGGTCACCCAAGAGGTACGG,1.31,1.35,-0.606,1.36,-0.868,2.83,1.73,2.84,1.92,2.71
GCTTGTAGATCAAGGATAAGAAAGACTAAGCTAA,-0.495,-1.03,-0.557,-0.935,-0.998,-0.619,0.375,0.179,-0.00993,-0.0632
ACCAGCAGGCCAAGTTTGGGTCACTCAAACAAAG,0.266,-0.108,-0.521,0.635,-0.887,1.31,-0.217,0.223,-0.767,-0.323
ATATGTAGGTTATCGGTTCATTCAGTTTGCGCAT,1.28,1.84,1.33,1.71,1.17,3.91,5.47,5.22,2.65,4.65
ACTAGTTGGTCAGCTTAGGTCACACACAATTCGG,1.75,1.6,1.42,1.82,0.877,1.97,1.07,1.05,0.166,0.931
TCTTGTAGATCAAGCAGGTTTAGAAAGCCTGAGT,0.0311,0.0459,-0.387,-0.134,-0.464,0.137,-0.639,0.91,2.24,1.35
TAGCCTAGGTCAAGGGCCAGTATACCACGCGAAC,4.16,3.02,0.0881,2.2,-0.716,3.87,4.52,4.61,1.8,3.59
CCTAGTTGGTCAAGGTCACACGCGCTATAGGTAC,4.49,3.9,2.29,3.34,0.902,4.29,3.54,3.95,1.23,3.1
CCGAGTAGGTCATGGGGCATTCAGGCAACGGTGA,4.82,3.04,0.422,2.42,-0.503,4.92,8.14,7.29,6.6,7.69
GCTGCTAGGTCAACTGATGGTCCGCTAAAGCTCG,3.85,2.46,0.00165,1.92,-0.00733,3.41,2.32,2.97,0.463,1.97
GCATGTAGGTAATACAAGGTGAAAGTCCGATTGT,0.127,1.13,0.162,0.172,-0.45,1.62,1.34,1.52,0.458,0.981
CCTGCTAGGTCAATGGTCGGCTAAAGCAGCTCGC,2.91,2.29,0.0582,1.14,-0.355,2.95,3.48,4.34,1.27,3.38
CCGACTGGGGCAGATAGGTTACCATACCATCCGG,-0.431,-0.25,0.171,-0.154,-1.16,0.179,0.914,0.44,-0.164,-0.0542
TAGCCTAGGTCATTCATGGGCCAGTATAGAAAGC,4.38,3.5,0.512,2.34,0.48,3.38,2.02,2.1,0.373,1.1
TCTAGTTGGTCAAAGGTCATACACTCGAAATGCG,5.83,6.03,4.66,5.62,2.02,6.59,10.8,9.47,9.65,10.2
GGAACGAGGGCAAGTTTATAGCAGAGTTTGATGG,0.688,0.332,-0.039,0.229,-0.306,1.61,1.24,0.978,0.337,0.307
CAAACTAGGTCAGGGTCAAAGTCGGTTTGTGCCA,5.97,4.32,1.32,4.16,0.645,6.05,9,7.43,5.39,7.73
CCTTACGGGTCACTCCAGGTGATAGCATCGGAGT,5.24,5.98,0.158,3.34,-0.0681,4.26,3.57,3.66,1.31,2.64
TCTTGTAGATCAAAGGTTAAGAACGCCGAAGCCT,2.02,2.28,0.21,2.16,0.138,4.96,8.19,7.86,7.43,8.26
TATCCTAGGTCATTGGGCCAGTATAGTACGCATC,4.8,6.02,5.49,3.44,2.48,4.44,5.45,4.94,2.33,4.11
ACCGACAGGTGATGAAGGTAACTCAGGCTATCAT,-0.0834,-0.243,-0.257,-0.498,-0.393,0.179,0.492,-0.102,-0.173,-0.00846
CGAACGACGGCATGAGTTGATAGCAAATGCCGAT,-0.791,-1.12,-0.686,-1.11,-1.32,-1.22,0.598,-0.893,-0.557,-0.878
AGAATGAGCTTATACGTAGATCAGGGAAGAAAGT,-0.818,-0.491,-0.371,-0.861,-0.689,-0.706,0.415,-0.614,-0.0699,-0.597
TAGCCTTGGTCATGCGGGCCAGTATAGTGTCGGC,-0.908,-1.14,-0.986,-1.09,-0.961,-0.707,-0.423,-0.768,-0.886,-0.995
CATACAGGGTCAGCTAGGCCACAGTAGGGACGGC,4.61,3.07,-0.102,2.31,0.444,4.29,3.75,3.32,0.994,2.01

Sequence,PBM binding z-score [1],PBM binding z-score [2],PBM binding z-score [3],PBM binding z-score [4],PBM binding z-score [5],PBM binding z-score [6],PBM binding z-score [7],PBM binding z-score [8],PBM binding z-score [9],PBM binding z-score [10]
TAGCCTAGGTCATTCAGGGGCCAGGATAGAAAGC,4.96,3.81,0.311,2.77,0.864,3.69,2.2,2.42,0.232,1.26
ACTGGCAGGCCAAGTTTGGGTCACTCAAACAAAG,0.314,0.00721,-0.384,0.727,-0.59,1.36,-0.374,-0.085,-0.662,-0.496
CGTCCAAGGTCAGCAAGTCAGTGAAAGCGACGTG,4.99,3.1,-0.297,2.02,-0.381,4.25,2.21,3.14,0.523,1.9
CGTCCAAGGTCAGAGAGGTCAGTCAATGCCGAGT,6.08,5.49,3.45,4.65,0.441,4.81,3.37,4.63,1.03,2.63
CAAACTAGCTCACAGAGGTCAAAGTCCGTGCGTA,4.84,5.04,5.7,4.99,1.59,4.82,2.1,3.38,1.05,2.74
ACTATTTGTTGAGACGAGGGCAACCGATAGGTTG,0.374,0.535,0.28,0.453,0.762,0.255,0.623,0.216,0.23,0.0132
AGAACGAGGGCACGCTGAGTTGCTAGCAGAGTAG,0.473,0.348,-0.756,-0.279,-1.02,2.05,1.85,1.6,0.179,0.707
TCTCGGAGCACACGAAGGTCAGAGCTTTCCAGAG,0.286,0.742,-0.215,0.706,-1.73,1.7,0.118,1.06,1.04,0.995
TCTTTTAGTTGATTAGGGCAACCGAAACAGCGGA,1.17,0.955,0.422,0.976,2.11,1.45,0.152,2.66,4.27,3.34
CCTCGGAGGACAGATGGTCAGAGCTGTCCGCTTT,-0.143,-0.35,-0.187,-0.927,-0.896,-0.597,-0.644,-0.669,-1.17,-0.907
TCTGCTAGGTCAGTTGGTAAGCTAACGAGCTGCC,0.91,0.626,-1.01,0.157,0.503,0.96,0.118,1.28,1.04,1.18
AGTCAAAGTTCATCTAGGTAACGTATGATATGCT,6.72,5.89,5.49,3.77,1.5,4.97,6.95,6.52,3.52,5.74
CAAACTAGGTAAAAGGTCAAAGTCGAGCCAACCA,6.21,6.09,4.59,5.87,2.23,6.92,12.1,10.2,11,11.4
GCTAGCATGCCATTTGGGTCACTCAATGACGGGC,0.122,-0.0732,-0.46,0.0644,-0.628,1.05,0.819,0.752,-0.349,0.397
ATATGTAGATTATCGGGTCATTCAGTTTGCGCAT,2.14,2.5,1.98,2.47,0.87,2.81,1.63,1.77,0.662,1.31
CAAACTAGGTCAAGAGGTTAAAGTCCGCTTCCCG,5.05,4.32,2.01,3.13,0.567,5.3,8.91,7.27,5.14,7.16
CGAACTAGGTCAGAACAGGAGAGTGAAGGATGAT,0.927,0.589,-0.174,0.371,-0.252,3.11,5.25,4.6,1.34,3.7
TAGCCTAGGTCATCGGGCCAGTATAGTACGCATC,4.52,3.33,0.51,2.29,0.0366,3.91,3.13,3.04,0.482,2.16
TCAGACAGGTGAAGGTAACTCATGTACGCAGTCG,0.849,1.03,-0.116,0.964,-0.0252,1.26,0.954,2.14,4.07,2.81
GCTCGGAGGACGAGGTCAGAGCTTTGTCCGTAGA,1.88,1.6,-0.0578,1.38,-1.38,2.9,0.449,1.04,-0.495,0.269
AGAATGAGGTTAAGAACAGGGAAACAGAATACAT,2.13,1.7,0.291,1.87,0.264,3.18,2.15,2.05,0.811,1.34
CGTCAAAGTTCAAAGTAACGTAACAGAAAGCAGC,6.87,6.57,4.32,4.01,2.75,4.91,4.43,5.36,2.18,4.17
ATCTCTAGGTAAGACTCAGTTCAGTGTAGAACGC,0.302,0.547,0.708,0.286,0.886,0.0925,-0.0106,0.309,0.182,0.398
GATACAGGGTAAGCTAGAGGCCAGAGTATGGAAA,-0.252,-0.448,-0.407,-0.76,-1.15,-0.293,0.319,-0.0379,-0.0812,-0.0554
